Growth data for 40 compounds are collected here from PubChem BioAssay (NCI).

SMILES strings stand for the structures. About 83,000 compounds went through this panel and 20% of them were active in at least one assay; those are over-represented in the sample as a whole.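 Cells were grown in 96-well plates and exposed to the test compound at a single concentration for 48 hours; results are reported as percent growth, with values below 10 considered active.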 Unmarked numbers belong to inactive results. The source made the active and inactive calls.

In the test the test system is HL-60(TB) leukemia. Put plainly: NCI-60 one-dose screen, 48 h (100 = growth as untreated, 0 = no growth, -100 = all killed). The conditions noted are these: 10 µM unless noted.
Consider `Cl`, for which the growth is 107%.
The same measure for `COc1cc2c(c(OC)c1OC)CCC(c1cccc(C(=O)Nc3ccc(Br)cc3)c1)O2` (stereo not given): 73.1%; for `COc1ccc(N2CCN(c3nc(-c4ccccc4)c(C#N)c(=O)[nH]3)CC2)cc1`: 55.2%.
The same measure for `COc1ccc(CSc2nc3cc(OC)c(OC)cc3c(=O)n2-c2ccc(Cl)cc2)cc1`: 104%; for `COc1cccc(-c2nc3sccn3c2-c2ccnc(NCCCNS(=O)(=O)c3ccc(F)cc3)n2)c1`: 12.1%.
The same measure for `CCCc1cc(NC)nc(S(=O)(=O)CC)n1`: 127%.
With `O=Cc1c[nH]c2ccc(NC(=O)OCc3ccccc3)cc12`, the growth was 200%.
The same measure for `C=C1C(=O)O[C@H]2[C@H]1CC/C(C=Nc1c(N)cc(C(F)(F)F)cc1C(F)(F)F)=C\CC[C@@]1(C)O[C@@H]21`: -24.9% (active).
The same measure for `CC(C)(C)NC/C(=C\c1ccccc1)C(=O)c1ccccc1`: 1.97% (active); for `CCOC(=O)C1=C(CCl)N(C)C(=O)NC1c1ccc2c(c1)OCO2` (stereo not given): 33.1%; for `c1coc(CNc2c3ccccc3nc3ccccc23)c1`: 93%.
Turning to `O=c1cc(Cl)[nH]c(=O)[nH]1`, the growth was 91.7%.
As for `CCOC(=O)c1sc(NC(=O)COc2ccc(/C=C3\Cc4ccc(Cl)cc4C3=O)cc2)nc1C`, the figure is 98%.
The same measure for `COc1cc(OC)cc(C2CC(=O)Nc3c2c(C)nn3-c2nc3ccccc3[nH]2)c1` (stereo not given): 9.31% (active); for `O=[N+]([O-])c1cccc(/C=N/NC(=S)NC23CC4CC(CC(C4)C2)C3)c1`: 101%.
Regarding `O=C(C(=O)c1ccc2c(c1)OCO2)c1ccc2c(c1)OCO2`, the growth was 62.3%.
`Cc1nc([P+](c2ccccc2)(c2ccccc2)c2ccccc2)c(N2CCCCC2)o1`: the growth was -2.68% (active).
Take `O/N=C/c1ccncc1`: the growth is 110%.
As for `CC1(C)OC2COC3(C(=O)O)OC(C)(C)OC3C2O1` (stereo not given), the figure is 106%; as for `CCNc1cc2c(cc1Br)-c1ccccc1C2=O`, 110%; as for `CCN(CC)CCN1C(=O)c2c(c(C)c3c(oc4ccc(OC)cc43)c2C)C1=O`, 93.3%.
As to `CCCCCCNC(=O)Oc1ccc(/C(=C(/C)Cc2ccc(OC)cc2)c2ccc(OCCN(C)C)cc2)cc1`, the growth was 47.4%.
In the case of `COc1cc(NCCCN=C(N)NC(N)=NC(C)C)c2ncccc2c1`, the growth is 85.7%.
With `CN(C)N1C(=O)c2c(Cl)c(Cl)c(Cl)c(Cl)c2C1=O`, the growth was 95.8%.
The same measure for `CCCCCc1nc2c(c3c1CCCC3)CCCC2`: -15.2% (active); for `CCN(CC)CCCC(Nc1c2ccc(Cl)cc2nc2ccc(OC)cc12)c1ccncc1` (stereo not given): 101%.
As for `C=CC(=O)Nc1ccc(Nc2nccc(-c3ccc(N4CCCC4)c(C#N)c3)n2)cc1`, the figure is -71.8% (active); as for `CC12CCC3C(CCC4CC(O)CCC43C)C1C/C(=C/O)C(=O)O2` (stereo not given), 107%; as for `CCCn1c(=S)sc2c(NNC(C)=O)nc(C)nc21`, 58.1%.
The same measure for `CC(C)(C)c1[nH]nc2c1C(c1cc3ccccc3[nH]c1=O)Nc1cc(C(=O)OCc3ccccc3)ccc1N2` (stereo not given): 54.5%; for `CCOC(=O)c1c(C(=O)OCC)c2cc(-c3ccn4c(C(=O)c5ccccc5)c(C(=O)OCC)c(C(=O)OCC)c4c3)ccn2c1C(=O)c1ccccc1`: 86.3%.
For the compound `CCC1CCc2nc3sc(C(=O)Nc4cccc(C)c4)c(N)c3cc2C1` (stereo not given), the growth was 55.7%.
As for `COc1ccc(NC(=O)c2ccc(NC3=C(c4ccc(Cl)cc4)C(=O)NC3=O)cc2)cc1`, the figure is 80.3%; as for `NC(N)=NC(N)=NCCCc1ccco1`, 83.1%; as for `CC(=O)c1c(C)nc(SCC(=O)Nc2ccc(Cl)cc2)n1-c1ccc(Cl)cc1`, 86.6%.
The same measure for `O=C(COc1ccc(Cl)cc1)N1CCN(Cc2ccc3c(c2)OCO3)CC1`: 109%.
For the compound `Cc1ccc2nc3c(nc2c1)-c1cccc2cccc-3c12`, the growth is 93.5%.
Regarding `CCCCN(CCCC)CCC(O)c1cc2ccc(C(F)(F)F)cc2c2cc(C(F)(F)F)ccc12` (stereo not given), the growth is 49.8%.
As for `CCOc1ccc(C(C[N+](=O)[O-])Sc2ccccc2N)cc1` (stereo not given), the figure is -16.2% (active); as for `C=C1C(=O)O[C@H]2[C@H]1CC/C(COC(=O)NCc1ccc(Cn3c(=O)sn(-c4ccc(Cl)cc4)c3=O)cc1)=C\CC[C@@]1(C)O[C@@H]21`, -11.4% (active).
